A selection: hits, their analogues and other compounds. The true share with any hit is near 6.6%.
KB-3-1 cytotox – KB-3-1 parental cell cytotoxicity | hit rate 1.4% among 400,000 | Potency, µM (highest dose often 46.1 µM), most hits filed as cytotoxic | KB-3-1 viability, CellTiter-Glo ATP luminescence, 72 h; further: on the % scale 0 is the no-effect control and ±100 the full control effect; nearly all actives have a fitted effect of over 60% in size
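Cytotoxicity in the drug-sensitive parental line KB-3-1 was scored as loss of CellTiter-Glo luminescence following 72 h incubation with compound. Values come from curve fitting of normalized concentration-response data.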
TSG101-PTAP inh – blocks PTAP/TSG101 interaction to inhibit HIV-1 budding; Q99816; Fluorescence polarization, FITC-PTAP peptide / Tsg101 binding; Potency, µM (doses to about 115 µM), without a hit: at the highest dose activity change, negative = inhibition, most hits filed as inhibitors; 340,000 tested, under 10 active; AID 493005; active means well fitted inhibition curve with a large enough effect in the main read-out, with a control signal flat, not every such curve was filed as active; inconclusive means small, poorly fitted or top-dose-only effect, or effect the other way, or a change in a side signal; inactive means no such curve, though single readings can be large or run the other way; further: % of control where 0% means no effect
Target sequence (Q99816 whole entry, looked up): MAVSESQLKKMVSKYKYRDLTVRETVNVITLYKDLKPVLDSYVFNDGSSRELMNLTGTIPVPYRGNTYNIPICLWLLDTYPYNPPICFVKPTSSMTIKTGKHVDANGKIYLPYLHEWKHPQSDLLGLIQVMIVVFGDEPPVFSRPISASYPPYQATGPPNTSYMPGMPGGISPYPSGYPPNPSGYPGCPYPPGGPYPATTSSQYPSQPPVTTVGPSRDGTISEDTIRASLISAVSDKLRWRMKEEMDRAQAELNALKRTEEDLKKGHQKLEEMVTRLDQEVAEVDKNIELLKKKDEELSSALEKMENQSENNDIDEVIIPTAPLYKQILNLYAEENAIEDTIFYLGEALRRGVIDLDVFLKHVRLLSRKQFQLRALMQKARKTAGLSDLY
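Compounds were pin-transferred onto Tsg101 binding domain (10 uM final) in HEPES pH 7.5 buffer, then FITC-PTAP peptide was added at 50 nM final. After 20 min at RT, polarization reported peptide displacement across a qHTS concentration series.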
MCF10A rerep – inducers of DNA re-replication in MCF 10A breast cells; hit rate 2.9% among 350,000; MCF 10A DNA re-replication, Hoechst nuclear intensity, 48 h; Potency, µM (doses to about 46.1 µM), for inactives: at the highest dose activity, positive = re-replication, most hits filed as activators; further: % of control where 0% means no effect; nearly all actives have a fitted effect of over 50% in size
RGS4 inh – inhibitors of human regulator of G protein signaling 4 | Transcreener GDP fluorescence polarization, RGS4-accelerated GTP hydrolysis | Potency, µM (series often up to 114 µM), for the others: top-dose activity change, negative = inhibition, usual class: inhibitors | hit rate 0.039% among 390,000 | AID 504845; further: on the % scale 0 is the no-effect control and ±100 the full control effect; nearly all actives have a fitted effect of over 75% in size
Target sequence (P49798 whole entry, looked up): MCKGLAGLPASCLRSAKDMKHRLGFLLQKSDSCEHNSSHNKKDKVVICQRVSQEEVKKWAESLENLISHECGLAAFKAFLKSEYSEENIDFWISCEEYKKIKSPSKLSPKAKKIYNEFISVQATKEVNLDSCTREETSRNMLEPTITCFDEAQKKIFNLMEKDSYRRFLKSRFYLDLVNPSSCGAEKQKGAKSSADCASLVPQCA
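MLSMR compounds (23 nl, pin-transferred) preincubated 10 min at room temperature with a 500nM (2x) first reagent, then RGS4 at 900nM (2x) plus Transcreener GDP mix added; fluorescence polarization (620/688 nm) read before and after 90 min at 30 °C.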
KB-V1 MDR tox – kills drug-selected multidrug resistant KB-V1 cells. Potency, µM (series often up to 46.1 µM), hits mostly cytotoxic. AID 1347076. hit rate 3.4% among 400,000. KB-V1 MDR cells viability, CellTiter-Glo, 72 h; further: on the % scale 0 is the no-effect control and ±100 the full control effect; nearly all actives have a fitted effect of over 60% in size
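KB-V1 cells (P-gp-expressing MDR subline of KB-3-1) in phenol-red-free DMEM with 10% FBS were exposed to library compounds over a concentration series for 72 h at 37 degrees C. Viability read by CellTiter-Glo luminescence; concentration-effect curves fitted after normalization.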
SW480 rerep – inducers of DNA re-replication in SW480 colon cancer cells; hit rate 1.8% among 340,000; Potency, µM (top dose mostly 46.1 µM), without a hit: at the top dose re-replication activation, most hits filed as activators; SW480 DNA re-replication, Hoechst DNA content imaging, 48 h; further: % of control where 0% means no effect; nearly all actives have a fitted effect of over 55% in size
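Treated cells incubate 48 hr (37 C, 5% CO2), are stained 40 min with Hoechst, and nuclear fluorescence is enumerated; a rise in nuclei with high DNA signal marks re-replication.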
Active calls of the source: *; [ ] = remark or other dose. Unless noted, the call rests on the fitted dose curve; in most records, active means well fitted curve in the direction sought with a large enough effect; inconclusive means small, poorly fitted or top-dose-only effect, or another doubt; inactive means no such curve, though single readings can be large; an effect the other way counts as inactive or inconclusive. Potency means the concentration at half of the fitted maximal effect.

What do the screens show for `CC1CCC/C(=C\c2ccc(O)cc2)C1=O` (stereo unspecified)?
KB-3-1 cytotox: inactive; TSG101-PTAP inh: 1%; MCF10A rerep: -4%; RGS4 inh: -10%; KB-V1 MDR tox: inactive; SW480 rerep: inconclusive

Results for C/C(=N\NC(=O)COc1cccc(C)c1)c1ccc2ccccc2c1O ?
KB-3-1 cytotox: inconclusive; TSG101-PTAP inh: 0%; MCF10A rerep: 13µM*; RGS4 inh: 4%; KB-V1 MDR tox: inactive; SW480 rerep: 23µM*

How did CCCN1CCc2c(sc3nc(SCC)n(-c4ccc(OC)cc4)c(=O)c23)C1 do in these assays?
KB-3-1 cytotox: inactive; TSG101-PTAP inh: -1%; MCF10A rerep: 21µM*; RGS4 inh: 16%[56.9 µM]; KB-V1 MDR tox: inactive; SW480 rerep: 12%

What do the screens show for `CCOc1ccccc1NC(=O)N1c2ccccc2Sc2ccccc21`?
KB-3-1 cytotox: inactive; RGS4 inh: 5%; KB-V1 MDR tox: inactive

How did CCc1ccc(NC(=O)CSc2nc3n[nH]c(C)c3c(=N)n2-c2ccc(C)cc2)cc1 do in these assays?
RGS4 inh: -5%

Results for O=C(Nc1ccc2oc(-c3ccccc3)nc2c1)c1ccco1 ?
KB-3-1 cytotox: inactive; TSG101-PTAP inh: -2%; MCF10A rerep: 16%; RGS4 inh: -48%; KB-V1 MDR tox: 23µM*; SW480 rerep: -2%

How did O=S(=O)(Nc1cc2nc3ccccc3nc2n1Cc1ccccc1)c1ccc(Cl)cc1 do in these assays?
KB-3-1 cytotox: inactive; TSG101-PTAP inh: inconclusive; MCF10A rerep: 7.3µM*; RGS4 inh: inconclusive; KB-V1 MDR tox: inactive; SW480 rerep: 10µM*

What do the screens show for `CN1CCN(C(=O)c2ccc3c(=O)n(Cc4ccc5c(c4)OCO5)c(=S)[nH]c3c2)CC1`?
RGS4 inh: -49%

How did COc1ccccc1Nc1ncc2c(n1)CCN(CC(C)C)C2 do in these assays?
KB-3-1 cytotox: inactive; RGS4 inh: -14%; KB-V1 MDR tox: inactive

Results for COc1ccc(NC(=O)c2cc(C)n(Cc3cccs3)c2C)cc1 ?
KB-3-1 cytotox: inconclusive; TSG101-PTAP inh: -4%; MCF10A rerep: inconclusive; RGS4 inh: -4%; KB-V1 MDR tox: inactive; SW480 rerep: inconclusive

How did CC(C)Cn1c(N)c(C(=O)COC(=O)c2ccc(Br)cc2)c(=O)n(C)c1=O do in these assays?
KB-3-1 cytotox: 15µM*; TSG101-PTAP inh: 0%; MCF10A rerep: 4%; RGS4 inh: 19%; KB-V1 MDR tox: inactive; SW480 rerep: 1%

How did Cc1ccc(C2C(C#N)=C(N)Oc3cc4c(cc32)OCO4)cc1 (stereo unspecified) do in these assays?
KB-3-1 cytotox: inconclusive; TSG101-PTAP inh: -5%; MCF10A rerep: inconclusive; RGS4 inh: inconclusive; KB-V1 MDR tox: inconclusive; SW480 rerep: inconclusive

How did COc1ccc(CCNC(=O)CCc2cn(Cc3ccc(F)cc3)c3ccccc23)cc1OC do in these assays?
RGS4 inh: 15%

How did CC(=O)N1CCC(N(Cc2ccc(C)o2)C(=O)Nc2cccc(C(F)(F)F)c2)CC1 do in these assays?
KB-3-1 cytotox: inactive; RGS4 inh: -10%; KB-V1 MDR tox: inconclusive

How did CCOc1ccc2ncc3c(-c4cccc(OC)c4)nn(-c4ccccc4)c3c2c1 do in these assays?
KB-3-1 cytotox: inactive; RGS4 inh: -2%; KB-V1 MDR tox: inactive

How did CCOC(=O)c1c2c(n(Cc3ccccc3)c1C)C(=O)C(=O)c1ccccc1-2 do in these assays?
KB-3-1 cytotox: 2.9µM*; TSG101-PTAP inh: -2%; MCF10A rerep: 3.3µM*; RGS4 inh: -3%; KB-V1 MDR tox: 3.3µM*; SW480 rerep: 4.1µM*

What do the screens show for `COc1cc(OC)c(NC(=O)c2c(C)oc3nc(C)nc(N4CCOCC4)c23)cc1Cl`?
RGS4 inh: -12%

What do the screens show for `Cc1c(C(=O)N(C)Cc2ccccc2)oc2c(Cl)cccc12`?
KB-3-1 cytotox: inconclusive; TSG101-PTAP inh: -7%; MCF10A rerep: 18µM*; RGS4 inh: 15%; KB-V1 MDR tox: inconclusive; SW480 rerep: 21%

What do the screens show for `Cc1cccc(Cc2c(C)nc3nc(SCc4ccccc4C)nn3c2C)c1`?
KB-3-1 cytotox: inactive; RGS4 inh: 4%; KB-V1 MDR tox: inactive

Results for O=C(c1ccc(N2CCN(C(=O)c3cccc(F)c3)CC2)cc1)c1cccc(F)c1 ?
KB-3-1 cytotox: inactive; TSG101-PTAP inh: -4%; MCF10A rerep: inconclusive; RGS4 inh: -4%; KB-V1 MDR tox: 4.1µM*; SW480 rerep: 6%

Results for CC1CCN(CCOc2ccc(OCc3ccccc3)cc2)CC1 ?
KB-3-1 cytotox: inactive; TSG101-PTAP inh: -6%; MCF10A rerep: inconclusive; RGS4 inh: -12%; KB-V1 MDR tox: 15µM*; SW480 rerep: 0%

What do the screens show for `CCOC(=O)c1nn(-c2ccc3c(c2)CCN3C(C)=O)cc1O`?
KB-3-1 cytotox: inactive; TSG101-PTAP inh: -4%; MCF10A rerep: 15µM*; RGS4 inh: 5%; KB-V1 MDR tox: inactive; SW480 rerep: 16%

How did CCOc1ccc(C(=O)COC(=O)c2c(-c3ccccc3)noc2C)cc1 do in these assays?
KB-3-1 cytotox: inconclusive; TSG101-PTAP inh: -6%; MCF10A rerep: 6.5µM*; RGS4 inh: -2%; KB-V1 MDR tox: inconclusive; SW480 rerep: inconclusive

Results for CCCCC1CCC(c2ccc(C(N)=O)cc2)CC1 (stereo unspecified) ?
KB-3-1 cytotox: inactive; TSG101-PTAP inh: -1%; MCF10A rerep: -6%; RGS4 inh: 5%; KB-V1 MDR tox: inconclusive; SW480 rerep: -7%

What do the screens show for `CCNC(=O)c1c(C)[nH]c(C(=O)OCC)c1C`?
KB-3-1 cytotox: inactive; TSG101-PTAP inh: -9%; MCF10A rerep: -18%; RGS4 inh: -3%; KB-V1 MDR tox: inconclusive; SW480 rerep: inconclusive

What do the screens show for `Cc1ccc(-n2c(=O)c3oc4ccccc4c3n(CC(=O)Nc3ccc(F)c(Cl)c3)c2=O)cc1C`?
RGS4 inh: -24%
